Hits are enriched below; roughly 19% of the tested compounds scored in any of these assays.
TDP1 cell noCPT: qHTS for Inhibitors of human tyrosyl-DNA phosphodiesterase 1 (TDP1): qHTS in cells in absence of CPT. DT40 Tdp1-/- hTDP1 cells, no CPT, ATP luminescence, 48 h. hit rate 15% among 420,000. AID 686978, 2013. Potency, µM (titrated, usually from 46.2 µM), without a hit: at the highest dose activity change, negative = growth inhibition, hits mostly inhibitors; note: potency is the fitted concentration of half-maximal effect; nearly all actives have a fitted effect of over 55% in size
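Camptothecin absent (DMSO only). Human TDP1-complemented DT40 knockout cells, 400 cells/well, 37 °C for minimum 48 hr; ATP measured via CellTiter-Glo, 30 min dark incubation, luminescence.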
HT1080NT lethal: qHTS for induction of synthetic lethality in tumor cells producing 2HG: qHTS for the HT-1080-NT fibrosarcoma cell line | Potency, µM (doses to about 46.1 µM), without a hit: at the highest dose activity, negative = less viability, usual class: cytotoxic | AID 686970, 2013 | HT-1080-NT fibrosarcoma viability, CellTiter-Glo ATP luminescence, 48 h | hit rate 1.6% among 360,000;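 note: NT is the 2HG producing partner of a matched IDH1 knockdown line; potency is the fitted concentration of half-maximal effect; 0% = DMSO-treated cells and -100% = media-only wells without cells; nearly all actives have a fitted effect of over 55% in size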
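A 48-hour cytotoxicity screen used HT-1080-NT cells plated 2 hours before compound delivery. ATP-based CellTiter-Glo luminescence measured viability, normalized to DMSO and no-cell controls.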
uPA generation: qHTS for Inhibitors of Cell Surface uPA Generation; AID 540303, 2011; cell surface uPA generation assay, qHTS; hit rate 0.31% among 330,000; Potency, µM (doses to about 38.3 µM), without a hit: top-dose activity change, negative = inhibition, usual class: inhibitors; active = well fitted inhibition curve with a large enough effect; inconclusive = small, poorly fitted or top-dose-only effect; inactive = no such curve, though single readings can be large or run the other way; tested in mouse RAW 264.7 cells; note: potency is the fitted concentration of half-maximal effect; nearly all actives have a fitted effect of over 55% in size
DT40 TDP1 CPT: qHTS for Inhibitors of human tyrosyl-DNA phosphodiesterase 1 (TDP1): qHTS in cells in presence of CPT. hit rate 12% among 420,000. Potency, µM (top dose mostly 46.2 µM), for the others: at the highest dose activity change, negative = growth inhibition, usual class: inhibitors. chicken DT40 Tdp1-/-;hTDP1 cells + 20 nM CPT, ATP luminescence, 48 h; note: potency is the fitted concentration of half-maximal effect; nearly all actives have a fitted effect of over 55% in size
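Chicken DT40 Tdp1-/- cells complemented with human TDP1, 400 cells/well, exposed to compounds plus 20 nM camptothecin for at least 48 h at 37 C; viability read as ATP content by CellTiter-Glo luminescence.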
IL1B secr inh: qHTS for Inhibitors of Inflammasome Signaling: IL-1-beta AlphaLISA Primary Screen; THP-1 LPS/ATP IL-1B secretion, AlphaLISA, 16 h; stronger effect = lower value; activity change, % at 57.5 µM; hit rate 4.7% among 360,000; AID 743279, 2014; in the data active = activity change below about -50%; inconclusive = mostly about -30% to -49%
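THP-1 cells pretreated 1 hr with compounds (up to 57.5 uM final), then stimulated with LPS (250 ng/mL final) plus ATP (1.25 mM final); secreted IL-1B measured by AlphaLISA after 16 hr, decreased signal indicating inhibition.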
HT1080 IDH1KD tx: qHTS for induction of synthetic lethality in tumor cells producing 2HG: qHTS for the HT-1080-IDH1KD cell line; HT-1080 IDH1 knockdown viability, ATP luminescence, 48 h; Potency, µM (highest dose often 46.1 µM), for inactives: at the highest dose activity, negative = toxicity, usual class: cytotoxic; hit rate 2% among 360,000; AID 686971, 2013;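 note: potency is the fitted concentration of half-maximal effect; 0% = DMSO wells and -100% = cell-free medium wells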
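Cytotoxicity counter-line: IDH1KD HT-1080, 48 h, CellTiter-Glo. Curves classed by r2, magnitude and activity.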
The depositor's hits bear a star. Unless noted, calls come from the whole dose curve; as a rule, active = well fitted curve in the direction sought with a large enough effect; inconclusive = small, poorly fitted or top-dose-only effect, or another doubt; inactive = no such curve, though single readings can be large; an effect the other way counts as inactive or inconclusive. Unless noted, % is set by controls: 0 for no effect and ±100 for the full control effect.

`COc1ccc(C(C)=O)cc1CSc1nc2ccccc2c(=O)n1-c1cccc(C)c1` gave TDP1 cell noCPT 18µM*, HT1080NT lethal -16%, uPA generation -1%, DT40 TDP1 CPT 18µM*, IL1B secr inh -6 and HT1080 IDH1KD tx -16%.
For CCOC(=O)Cc1csc(NC(=O)C(NC(=O)C2CCC(C)CC2)C(C)C)n1 (configuration not stated) the results were TDP1 cell noCPT 8.2µM*, HT1080NT lethal 3%, uPA generation 0%, DT40 TDP1 CPT inconclusive, IL1B secr inh 23 and HT1080 IDH1KD tx -1%.
CCNC(=O)N(C)C[C@H]1N[C@@](CC)(C(=O)OC)[C@H]2C(=O)N(Cc3ccccc3)C(=O)[C@@H]12 was read as TDP1 cell noCPT -9%, HT1080NT lethal 6%, uPA generation 5%, DT40 TDP1 CPT -23%, IL1B secr inh 17 and HT1080 IDH1KD tx 2%.
Screening CCOC(=O)Cc1csc(NC(=O)Nc2ccc(F)cc2)n1 returned TDP1 cell noCPT 18µM*, HT1080NT lethal -20%, uPA generation 13%, DT40 TDP1 CPT inconclusive, IL1B secr inh 1 and HT1080 IDH1KD tx -10%.
For COc1cc(Cl)c(C)cc1NC(=O)NC1COc2ccccc2C1 (configuration not stated) the results were TDP1 cell noCPT -23% and DT40 TDP1 CPT -17%.
For Cn1c(Cc2ccccc2)n[nH]c1=S the results were TDP1 cell noCPT 13%, HT1080NT lethal 12%, uPA generation -6%, DT40 TDP1 CPT 3%, IL1B secr inh 19 and HT1080 IDH1KD tx 0%.
For O=C(NC1(C(F)(F)F)NC(=O)N(c2ccc(F)cc2)C1=O)c1cccs1 (configuration not stated) the results were TDP1 cell noCPT -22%, HT1080NT lethal 7%, uPA generation 7%, DT40 TDP1 CPT 7%, IL1B secr inh 17 and HT1080 IDH1KD tx 9%.
For O=C(COc1ccccc1)Nc1nnc2n1CCS2 the results were TDP1 cell noCPT 0% and DT40 TDP1 CPT -1%.
For Cc1ccc(S(=O)(=O)N(CC(=O)NCc2ccc(F)cc2)C(=O)N2CCN(C)CC2)cc1 the results were TDP1 cell noCPT 7%, HT1080NT lethal 6%, uPA generation 5%, DT40 TDP1 CPT 4%, IL1B secr inh 9 and HT1080 IDH1KD tx 3%.
`CN(Cc1ccccc1)C(=O)c1ccc(CSc2nc3cccnc3n2Cc2ccccc2)cc1` gave TDP1 cell noCPT inconclusive and DT40 TDP1 CPT 12µM*.
For Cc1ccc(C)c(Cn2c3ccccc3c3cnn(CC(=O)NCCN4CCOCC4)c(=O)c32)c1 the results were TDP1 cell noCPT 18µM*, HT1080NT lethal inconclusive, uPA generation -6%, DT40 TDP1 CPT 16µM*, IL1B secr inh -25 and HT1080 IDH1KD tx -15%.
COc1ccc(-n2c(-c3ccc(Cl)cc3)cc3c2CC(C)(C)CC3=O)c(OC)c1 was read as TDP1 cell noCPT 18µM* and DT40 TDP1 CPT 23µM*.
O=C(CN1CCN(C(=O)N2CCOCC2)CC1)Nc1cc(Cl)ccc1Cl was read as TDP1 cell noCPT 13µM*, HT1080NT lethal -7%, uPA generation 1%, DT40 TDP1 CPT inconclusive, IL1B secr inh 20 and HT1080 IDH1KD tx -1%.
COc1ccc(-c2n[nH]c(=S)n2-c2cc(OC)ccc2OC)cc1 was read as TDP1 cell noCPT -24%, HT1080NT lethal -17%, uPA generation -3%, DT40 TDP1 CPT -29%, IL1B secr inh -2 and HT1080 IDH1KD tx -12%.
For COc1ccc(Cn2nnnc2C(c2cc3ccc(OC)cc3[nH]c2=O)N2CCCCCC2)cc1 (configuration not stated) the results were TDP1 cell noCPT 23µM*, HT1080NT lethal -26%, uPA generation 0%, DT40 TDP1 CPT 16µM*, IL1B secr inh -13 and HT1080 IDH1KD tx -15%.
`COc1ccc2nc(N3C(=O)CNC3=S)sc2c1` gave TDP1 cell noCPT 7.3µM*, HT1080NT lethal -1%, uPA generation -3%, DT40 TDP1 CPT 7.3µM*, IL1B secr inh inconclusive and HT1080 IDH1KD tx 0%.
COc1ccc(NC(=O)CSc2nnc3n2CCCCC3)cc1S(=O)(=O)N(C)C was read as TDP1 cell noCPT -2%, HT1080NT lethal 0%, DT40 TDP1 CPT -1%, IL1B secr inh -6 and HT1080 IDH1KD tx 0%.
CCC(C)NC(=O)c1sc2nc(C)c(C(=O)Nc3ccc(Cl)cc3)c(-c3ccc(Br)cc3)c2c1N (configuration not stated) was read as TDP1 cell noCPT 21µM* and DT40 TDP1 CPT inconclusive.
Screening CCOC(=O)C1(Cc2cccc(Cl)c2)CCCN(C(=O)c2cc(C)n(C)n2)C1 (configuration not stated) returned TDP1 cell noCPT inconclusive, HT1080NT lethal 14%, uPA generation -4%, DT40 TDP1 CPT inconclusive, IL1B secr inh -5 and HT1080 IDH1KD tx -8%.
CN(C)c1ccc(/C=C/c2c[n+](C)cc3ccccc23)cc1 was read as TDP1 cell noCPT 0.28µM* and DT40 TDP1 CPT 0.35µM*.
Screening O=C(Nc1cccc(Cl)c1)c1ccc(F)c(S(=O)(=O)NCc2ccc3c(c2)OCO3)c1 returned TDP1 cell noCPT 26µM*, HT1080NT lethal -23%, uPA generation -2%, DT40 TDP1 CPT -22%, IL1B secr inh -14 and HT1080 IDH1KD tx -24%.
`CN1c2cc(Cl)ccc2-c2nc(SCC(=O)Nc3ccc(F)cc3F)ncc2S1(=O)=O` gave TDP1 cell noCPT 16µM* and DT40 TDP1 CPT 23µM*.
For Cc1cn([C@H]2C[C@H](O)[C@@H](CCC(=O)NC(c3ccccc3)c3ccccc3)O2)c(=O)[nH]c1=O the results were TDP1 cell noCPT 1%, HT1080NT lethal 10%, uPA generation 7%, DT40 TDP1 CPT 7%, IL1B secr inh 0 and HT1080 IDH1KD tx 4%.
`CC(=O)Nc1ccc(NC(=O)c2csc([C@@H]3C[C@H](O)[C@@H](CO)O3)n2)cc1` gave TDP1 cell noCPT -11%, HT1080NT lethal 24%, DT40 TDP1 CPT -14%, IL1B secr inh 34 and HT1080 IDH1KD tx 18%.
Screening CCn1c(/C=C/c2ccc(F)cc2)nc2ccccc2c1=O returned TDP1 cell noCPT inconclusive, HT1080NT lethal 0%, uPA generation inconclusive, DT40 TDP1 CPT inconclusive and HT1080 IDH1KD tx -1%.

Screens (PubChem BioAssay)
